Reference: PubChem BioAssay (EPA / NIEHS)
Inconclusive results are not listed. Calls of active or inactive are those of the source. The calls were made as follows: active = hit-call score of the fitted dose curve at least 0.9, where 1 is the maximum; inconclusive = response in the unintended direction; inactive = score below 0.9.

What was measured:
[1] = target: rat Adrenergic Receptor, Beta (Adrb), Non-selective Binding, Adrb1 (gene 24925) (UniProt P18090); test: NVS_GPCR_rAdrb_NonSelective: NovaScreen (NVS) G Protein-Coupled Receptor Assay for rat Adrenergic Receptor, Beta (Adrb), Non-selective Binding (AID 2283298)
Procedure, shortened: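 Rat cortical membranes incubated 1 h with beta-adrenergic radioligand and test chemical; bound ligand measured by filtration and scintillation counting. Screen at 25 uM duplicate, then concentration series with 50 uM maximum; loss of signal versus DMSO.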

[2] = target: rat Gamma-Aminobutyric Acid Type B Receptor (GABBR), Gabbr1 (gene 81657) (UniProt Q9Z0U4); test: NVS_GPCR_rGABBR: NovaScreen (NVS) G Protein-Coupled Receptor Assay for rat Gamma-Aminobutyric Acid Type B Receptor (GABBR) (AID 2283301)
Procedure, shortened: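 Rat cortical membrane preparation, competitive radioligand binding for 1 h with filtration and scintillation readout. Actives from duplicate single-point 25 uM screening proceeded to concentration series with 50 uM top concentration.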

Adra2b (gene 24174) = Adra2b (gene 24174) (UniProt P19328); test: NVS_GPCR_rmAdra2B: NovaScreen (NVS) G Protein-Coupled Receptor Assay for hybird cells Adrenergic, Alpha 2B Receptor (Adra2B) (AID 2283306)
Procedure, shortened: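 Compounds screened first at 25 uM in duplicate, with actives followed up in concentration-response; specific radioligand displacement from hybrid neuroglioma/blastoma cell membrane preparations measured by filter scintillation counting after 1 h, normalized to DMSO.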

[3] = target: rat Adrenergic, Alpha 1A Receptor (Adra1A), Adra1a (gene 29412) (UniProt P43140); test: NVS_GPCR_rAdra1A: NovaScreen (NVS) G Protein-Coupled Receptor Assay for rat Adrenergic, Alpha 1A Receptor (Adra1A) (AID 2283296)
Procedure, shortened: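 Filter radiodetection after 1 h competitive binding on CEC-pretreated rat cortical membranes. Duplicate single-point screening at 25 uM; active chemicals retested across concentration series.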

[4] = system: rat Adrenergic, Alpha 1B Receptor (Adra1B), gene 24173; test: NVS_GPCR_rAdra1B: NovaScreen (NVS) G Protein-Coupled Receptor Assay for rat Adrenergic, Alpha 1B Receptor (Adra1B) (AID 2283297)
Procedure, shortened: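 Filter-binding radioligand competition on membranes from rat liver, read after 1 h by scintillation counting. Single-concentration duplicate screen at 25 uM, followed by concentration-response on actives, normalised to DMSO.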

[5] = target: rat Adrenergic Receptor, Alpha 2 (Adra2), Non-selective Binding, Adra2a (gene 25083) (UniProt P22909); test: NVS_GPCR_rAdra2_NonSelective: NovaScreen (NVS) G Protein-Coupled Receptor Assay for rat Adrenergic Receptor, Alpha 2 (Adra2), Non-selective Binding (AID 2283299)
Procedure, shortened: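 Filter-based scintillation counting of radioligand binding to rat cortical membrane receptors, measured 1.25 hours post-dosing; loss of signal versus DMSO indicates displacement. Initial single-concentration duplicate at 25 uM, then concentration series.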

[6] = target: rat Histamine Receptor (H3), Hrh3 (gene 85268) (UniProt Q9QYN8); test: NVS_GPCR_rH3: NovaScreen (NVS) G Protein-Coupled Receptor Assay for rat Histamine Receptor (H3) (AID 2283303)
Procedure, shortened: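 Filter-binding radioligand competition on rat forebrain membranes, 1 h incubation; compounds screened at 25 µM in duplicate and followed in concentration series to 50 µM, loss of bound signal vs DMSO.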

[7] = target: Metabotropic glutamate receptor 1 (Rattus norvegicus) (UniProt P23385); test: NVS_GPCR_rmMGluR1: NovaScreen (NVS) G Protein-Coupled Receptor Assay for rat Glutamate Metabotropic Receptor 1 (MGluR1) (AID 2283305)
Method: NVS_GPCR_rmMGluR1 is a biochemical, single-readout assay that uses extracted gene-proteins from Rat cerebellum in a tissue-based cell-free assay. Measurements were taken 1 hour after chemical dosing in a 96-well plate.NVS_GPCR_rmMGluR1 is one of one assay component(s) measured or calculated from the NVS_GPCR_rmMGluR1 assay. It is designed to make measurements of radioligand binding, a form of binding reporter, as detected with scintillation counting signals by Filter-based radiodetection technology.Data from the assay component NVS_GPCR_rmMGluR1 was analyzed into 1 assay endpoint. This assay endpoint, NVS_GPCR_rmMGluR1, was analyzed in the positive analysis fitting direction relative to DMSO as the negative control and baseline of activity. Using a type of binding reporter, loss-of-signal activity can be used to understand changes in the binding as they relate to the gene Grm1. Furthermore, this assay endpoint can be referred to as a primary readout, because the performed assay has only produced 1 assay endpoint. To generalize the intended target to other relatable targets, this assay endpoint is annotated to the gpcr intended target family, where the subfamily is metabotropic glutamate receptor.
Binding assays used specific radioligands (tritiated, iodinated) with non-radioactive competitive displacement ligands in agonist or antagonist protocols (as indicated) and various reference compounds and inhibitors to titrate specific binding to receptors and transporters. Most enzyme assays (CYPs, kinases, phosphatases, proteases, HDACs) used recombinant protein and specific substrates (fluorescence mostly, some colorimetric and radioactive) and inhibitors, followed by a biochemical separation of substrate and product. All assays for the biochemical HTS were initially run in duplicate at a single concentration (10 uM for CYP450 assays and 25 uM for all others). Assay-chemical combinations meeting a pre-defined threshold (e.g., 30% inhibition and other criteria defined below) were then run in singleton concentration-response format with maximum concentration of 20 uM for CYPs and 50 uM for all others. Each assay was run with positive and negative controls, and concurrent controls on every plate. The follow-up (secondary) screen tested active chemical-pairs in concentration series, as well as a few additional assays not tested in the primary screen, some selected negative inactives, and several cases re-run in the concentration series for confirmatory purposes.

[8] = target: rat Corticotropin Releasing Factor Receptor (CRF), Crhr1 (gene 58959) (UniProt P35353); test: NVS_GPCR_rCRF: NovaScreen (NVS) G Protein-Coupled Receptor Assay for rat Corticotropin Releasing Factor Receptor (CRF) (AID 2283300)
Method: NVS_GPCR_rCRF is a biochemical, single-readout assay that uses extracted gene-proteins from Rat cortical membranes in a tissue-based cell-free assay. Measurements were taken 2 hours after chemical dosing in a 96-well plate.NVS_GPCR_rCRF is one of one assay component(s) measured or calculated from the NVS_GPCR_rCRF assay. It is designed to make measurements of radioligand binding, a form of binding reporter, as detected with scintillation counting signals by […] radiodetection technology.Data from the assay component NVS_GPCR_rCRF was analyzed into 1 assay endpoint. This assay endpoint, NVS_GPCR_rCRF, was analyzed in the positive analysis fitting direction relative to DMSO as the negative control and baseline of activity. […] Furthermore, this assay endpoint can be referred to as a primary readout, because the performed assay has only produced 1 assay endpoint. […]
Binding assays used specific radioligands (tritiated, iodinated) with non-radioactive competitive displacement ligands in agonist or antagonist protocols (as indicated) and various reference compounds and inhibitors to titrate specific binding to receptors and transporters. Most enzyme assays (CYPs, kinases, phosphatases, proteases, HDACs) used recombinant protein and specific substrates (fluorescence mostly, some colorimetric and radioactive) and inhibitors, followed by a biochemical separation of substrate and product. […]

[9] = target: rat Serotonin, 5-Hydroxytryptamine Receptor (5HT), Non-Selective Binding, Htr1a (gene 24473) (UniProt P19327); test: NVS_GPCR_r5HT_NonSelective: NovaScreen (NVS) G Protein-Coupled Receptor Assay for rat Serotonin, 5-Hydroxytryptamine Receptor (5HT), Non-Selective Binding (AID 2283295)
Procedure, shortened: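 Rat cortex membrane preparation incubated 1 h with radioligand and test chemical; bound radioactivity counted after filtration. Screening began in duplicate at 25 uM with concentration-series follow-up; fitting relative to DMSO.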

Chain of rat Histamine Receptor (H3), Hrh3 (gene 85268) (Q9QYN8 whole entry, looked up): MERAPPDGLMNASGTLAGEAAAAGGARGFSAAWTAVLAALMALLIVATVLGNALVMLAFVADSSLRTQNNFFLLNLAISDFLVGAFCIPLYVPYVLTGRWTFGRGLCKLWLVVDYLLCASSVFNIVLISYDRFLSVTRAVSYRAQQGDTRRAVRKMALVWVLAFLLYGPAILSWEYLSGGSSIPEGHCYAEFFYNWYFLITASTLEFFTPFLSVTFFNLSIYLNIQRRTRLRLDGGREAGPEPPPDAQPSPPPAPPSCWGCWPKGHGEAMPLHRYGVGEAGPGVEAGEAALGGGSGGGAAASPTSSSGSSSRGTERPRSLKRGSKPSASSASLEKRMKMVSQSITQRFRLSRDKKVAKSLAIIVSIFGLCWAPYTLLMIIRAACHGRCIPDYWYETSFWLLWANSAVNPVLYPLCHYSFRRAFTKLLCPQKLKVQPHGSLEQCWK
Chain of rat Gamma-Aminobutyric Acid Type B Receptor (GABBR), Gabbr1 (gene 81657) (Q9Z0U4 whole entry, looked up): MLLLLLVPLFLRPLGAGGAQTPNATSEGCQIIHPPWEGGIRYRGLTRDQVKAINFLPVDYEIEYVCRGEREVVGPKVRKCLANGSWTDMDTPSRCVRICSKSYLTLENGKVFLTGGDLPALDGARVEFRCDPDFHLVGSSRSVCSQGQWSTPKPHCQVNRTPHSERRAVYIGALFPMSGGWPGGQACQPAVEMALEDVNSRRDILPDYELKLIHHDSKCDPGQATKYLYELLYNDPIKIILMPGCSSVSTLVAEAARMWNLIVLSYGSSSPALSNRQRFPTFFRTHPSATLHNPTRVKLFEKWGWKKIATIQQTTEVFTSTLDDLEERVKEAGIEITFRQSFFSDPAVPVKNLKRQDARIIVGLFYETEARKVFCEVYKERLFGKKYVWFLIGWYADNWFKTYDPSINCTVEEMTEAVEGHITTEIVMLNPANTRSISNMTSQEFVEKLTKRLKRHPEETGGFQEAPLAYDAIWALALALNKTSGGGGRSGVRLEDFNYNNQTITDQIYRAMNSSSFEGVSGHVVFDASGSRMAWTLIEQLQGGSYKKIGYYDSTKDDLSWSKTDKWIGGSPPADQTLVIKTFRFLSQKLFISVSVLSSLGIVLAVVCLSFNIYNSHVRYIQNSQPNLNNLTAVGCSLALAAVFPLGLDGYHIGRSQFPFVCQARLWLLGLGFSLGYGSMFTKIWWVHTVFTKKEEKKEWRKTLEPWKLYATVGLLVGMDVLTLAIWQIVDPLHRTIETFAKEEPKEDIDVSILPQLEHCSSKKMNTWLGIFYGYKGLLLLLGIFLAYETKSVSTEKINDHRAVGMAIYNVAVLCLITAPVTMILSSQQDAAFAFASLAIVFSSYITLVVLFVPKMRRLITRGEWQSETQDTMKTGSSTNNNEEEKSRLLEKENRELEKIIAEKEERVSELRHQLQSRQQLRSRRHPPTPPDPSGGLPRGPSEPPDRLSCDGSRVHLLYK
Chain of Metabotropic glutamate receptor 1 (Rattus norvegicus) (P23385 whole entry, looked up): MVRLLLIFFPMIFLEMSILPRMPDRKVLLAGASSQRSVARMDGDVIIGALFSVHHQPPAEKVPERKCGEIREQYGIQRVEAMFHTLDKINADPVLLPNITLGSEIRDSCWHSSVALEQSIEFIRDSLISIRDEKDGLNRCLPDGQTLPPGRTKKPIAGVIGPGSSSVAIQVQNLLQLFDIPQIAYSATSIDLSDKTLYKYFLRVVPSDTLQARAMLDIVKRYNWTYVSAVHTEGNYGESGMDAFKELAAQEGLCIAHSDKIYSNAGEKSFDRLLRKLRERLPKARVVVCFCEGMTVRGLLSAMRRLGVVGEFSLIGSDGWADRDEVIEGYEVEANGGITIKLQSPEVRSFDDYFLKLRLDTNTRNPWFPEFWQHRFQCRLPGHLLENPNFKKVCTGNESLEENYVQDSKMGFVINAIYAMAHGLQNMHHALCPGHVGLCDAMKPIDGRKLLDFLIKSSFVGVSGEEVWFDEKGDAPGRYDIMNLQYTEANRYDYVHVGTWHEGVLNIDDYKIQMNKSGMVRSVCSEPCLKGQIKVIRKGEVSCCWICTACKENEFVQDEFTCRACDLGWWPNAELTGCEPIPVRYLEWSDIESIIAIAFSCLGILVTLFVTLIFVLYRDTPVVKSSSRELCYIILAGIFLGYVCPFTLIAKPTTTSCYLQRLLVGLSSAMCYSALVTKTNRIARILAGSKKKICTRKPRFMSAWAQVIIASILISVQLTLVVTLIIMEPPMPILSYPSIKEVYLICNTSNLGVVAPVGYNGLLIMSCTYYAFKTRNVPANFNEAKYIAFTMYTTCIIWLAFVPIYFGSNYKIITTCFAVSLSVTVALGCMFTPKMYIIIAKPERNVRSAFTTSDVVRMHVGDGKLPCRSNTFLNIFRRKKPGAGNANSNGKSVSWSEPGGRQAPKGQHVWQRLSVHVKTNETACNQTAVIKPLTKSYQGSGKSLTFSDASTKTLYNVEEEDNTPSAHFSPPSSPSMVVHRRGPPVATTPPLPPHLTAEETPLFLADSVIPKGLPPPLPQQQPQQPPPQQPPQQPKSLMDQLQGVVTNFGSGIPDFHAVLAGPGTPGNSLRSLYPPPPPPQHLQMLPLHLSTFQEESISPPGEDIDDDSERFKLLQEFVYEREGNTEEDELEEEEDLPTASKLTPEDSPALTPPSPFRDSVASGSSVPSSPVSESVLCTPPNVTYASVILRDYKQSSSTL
Chain of rat Adrenergic Receptor, Beta (Adrb), Non-selective Binding, Adrb1 (gene 24925) (P18090 whole entry, looked up): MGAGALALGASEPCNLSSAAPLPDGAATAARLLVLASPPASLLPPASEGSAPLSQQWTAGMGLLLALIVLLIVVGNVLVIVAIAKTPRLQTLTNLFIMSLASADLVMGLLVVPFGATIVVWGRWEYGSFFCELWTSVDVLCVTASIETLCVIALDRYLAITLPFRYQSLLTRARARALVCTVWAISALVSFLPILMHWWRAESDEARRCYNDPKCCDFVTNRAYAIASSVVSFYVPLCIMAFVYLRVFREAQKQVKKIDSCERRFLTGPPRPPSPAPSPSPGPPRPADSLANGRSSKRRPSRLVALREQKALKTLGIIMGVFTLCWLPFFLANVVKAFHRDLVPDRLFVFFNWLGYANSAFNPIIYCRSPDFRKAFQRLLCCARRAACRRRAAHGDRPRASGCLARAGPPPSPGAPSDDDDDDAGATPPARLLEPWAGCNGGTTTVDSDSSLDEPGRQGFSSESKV
Chain of rat Adrenergic Receptor, Alpha 2 (Adra2), Non-selective Binding, Adra2a (gene 25083) (P22909 whole entry, looked up): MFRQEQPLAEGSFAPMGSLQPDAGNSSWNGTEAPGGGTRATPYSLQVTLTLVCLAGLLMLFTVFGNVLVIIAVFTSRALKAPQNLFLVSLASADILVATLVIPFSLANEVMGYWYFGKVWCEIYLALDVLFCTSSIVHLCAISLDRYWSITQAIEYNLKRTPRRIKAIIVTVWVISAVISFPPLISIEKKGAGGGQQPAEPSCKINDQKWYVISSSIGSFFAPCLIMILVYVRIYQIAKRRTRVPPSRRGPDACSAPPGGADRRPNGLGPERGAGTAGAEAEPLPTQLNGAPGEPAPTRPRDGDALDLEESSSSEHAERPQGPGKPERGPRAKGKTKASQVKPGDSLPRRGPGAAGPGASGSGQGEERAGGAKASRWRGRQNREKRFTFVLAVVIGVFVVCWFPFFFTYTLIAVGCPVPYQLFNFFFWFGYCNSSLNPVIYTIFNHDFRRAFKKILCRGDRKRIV
Chain of rat Adrenergic, Alpha 1A Receptor (Adra1A), Adra1a (gene 29412) (P43140 whole entry, looked up): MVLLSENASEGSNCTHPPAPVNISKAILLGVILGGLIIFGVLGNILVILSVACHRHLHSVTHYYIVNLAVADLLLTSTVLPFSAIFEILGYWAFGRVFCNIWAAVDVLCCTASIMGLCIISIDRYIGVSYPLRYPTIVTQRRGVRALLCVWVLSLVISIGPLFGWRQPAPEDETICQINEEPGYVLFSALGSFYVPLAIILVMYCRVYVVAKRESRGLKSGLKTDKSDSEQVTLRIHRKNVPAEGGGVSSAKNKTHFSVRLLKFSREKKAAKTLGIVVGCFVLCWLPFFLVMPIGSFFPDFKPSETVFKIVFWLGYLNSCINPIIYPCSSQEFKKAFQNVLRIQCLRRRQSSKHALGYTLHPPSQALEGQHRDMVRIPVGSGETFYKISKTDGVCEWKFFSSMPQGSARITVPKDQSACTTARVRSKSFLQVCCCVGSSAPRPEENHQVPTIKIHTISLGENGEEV
Chain of Adra2b (gene 24174) (P19328 whole entry, looked up): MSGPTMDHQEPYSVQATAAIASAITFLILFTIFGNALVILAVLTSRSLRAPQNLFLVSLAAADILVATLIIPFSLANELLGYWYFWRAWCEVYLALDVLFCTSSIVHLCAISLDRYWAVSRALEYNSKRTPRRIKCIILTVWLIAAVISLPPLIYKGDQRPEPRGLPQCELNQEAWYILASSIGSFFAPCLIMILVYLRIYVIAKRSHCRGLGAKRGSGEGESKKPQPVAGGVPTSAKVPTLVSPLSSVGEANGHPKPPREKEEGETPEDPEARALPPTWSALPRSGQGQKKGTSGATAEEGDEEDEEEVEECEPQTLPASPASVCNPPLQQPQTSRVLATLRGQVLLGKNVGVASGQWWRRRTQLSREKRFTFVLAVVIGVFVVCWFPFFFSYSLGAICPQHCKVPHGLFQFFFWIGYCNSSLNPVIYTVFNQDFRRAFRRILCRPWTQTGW
Chain of rat Serotonin, 5-Hydroxytryptamine Receptor (5HT), Non-Selective Binding, Htr1a (gene 24473) (P19327 whole entry, looked up): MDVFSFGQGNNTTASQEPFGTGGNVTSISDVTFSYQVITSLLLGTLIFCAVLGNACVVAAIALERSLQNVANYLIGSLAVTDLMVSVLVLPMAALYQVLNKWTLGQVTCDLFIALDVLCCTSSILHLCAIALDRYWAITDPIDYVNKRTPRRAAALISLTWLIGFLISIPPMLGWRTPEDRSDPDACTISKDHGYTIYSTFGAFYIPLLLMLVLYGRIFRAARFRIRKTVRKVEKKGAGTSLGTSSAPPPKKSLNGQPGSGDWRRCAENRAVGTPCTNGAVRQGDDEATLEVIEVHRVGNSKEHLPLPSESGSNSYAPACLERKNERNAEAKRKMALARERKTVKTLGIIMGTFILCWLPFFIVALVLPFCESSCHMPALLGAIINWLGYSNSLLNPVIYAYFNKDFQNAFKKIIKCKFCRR

O=[N+]([O-])c1ccc(Oc2ccc(Cl)cc2Cl)cc1
AC50 [1]: 0.52 µM (active)

C[N+](C)(C)CC1CO1 (stereo not given)
outcome [2]: inactive

CC(C)(C)C(O)(CCc1ccc(Cl)cc1)Cn1cncn1 (stereo not given)
outcome (Adra2b (gene 24174)): inactive

[Cl-].[Cl-].[Hg+2]
AC50 [3]: 12.1 µM (active) | AC50 [4]: 3.96 µM (active) | AC50 [1]: 35.7 µM (active) | AC50 [5]: 6.48 µM (active) | AC50 [2]: 18.4 µM (active) | AC50 [6]: 24.6 µM (active) | AC50 [7]: 14 µM (active) | AC50 (Adra2b (gene 24174)): 6.72 µM (active)

COC(=O)c1ccccc1N
outcome [8]: inactive

O=[N+]([O-])C(Br)(CO)CO
outcome [9]: inactive | AC50 [7]: 40.5 µM (active)

OCCCl
outcome [9]: inactive

CCC[CH2][Sn]([Cl])([CH2]CCC)[CH2]CCC
AC50 [9]: 12 µM (active) | AC50 [3]: 11.3 µM (active) | AC50 [4]: 3.87 µM (active) | AC50 [1]: 25 µM (active) | AC50 [5]: 2.98 µM (active) | AC50 [8]: 3.75 µM (active) | AC50 [6]: 15.2 µM (active) | AC50 [7]: 2.5 µM (active) | outcome (Adra2b (gene 24174)): inactive

O=C(Oc1ccc(Br)cc1)N1CCN2CCC1CC2
AC50 [6]: 0.851 µM (active) | outcome (Adra2b (gene 24174)): inactive

Cc1cc(N=Nc2ccccc2C)ccc1N
outcome [1]: inactive

CC(C)(C)OOC(=O)c1ccccc1
outcome [6]: inactive

O=Cc1ccco1
outcome [1]: inactive

CCOC(=O)[C@]1(c2ccccc2)Oc2ccccc2[C@@H]1N
AC50 [9]: 2.49 µM (active) | AC50 [3]: 0.38 µM (active) | AC50 [4]: 0.456 µM (active) | AC50 [1]: 2.61 µM (active) | AC50 [5]: 3.76 µM (active) | AC50 [6]: 10.2 µM (active) | AC50 (Adra2b (gene 24174)): 1.76 µM (active)

CC(C)(O)c1cnn2c(-c3ccc(F)c(-c4c(F)cccc4C#N)c3)cnc2n1
outcome [2]: inactive

C[C@]12C=CC3=C4CCC(=O)C=C4CC[C@H]3[C@@H]1CC[C@@H]2O
AC50 (Adra2b (gene 24174)): 20.7 µM (active)

O=C(N[C@H](c1ccccc1)[C@@H]1CN2CCC1CC2)c1c(Cl)ccc(C(F)(F)F)c1Cl
AC50 [9]: 37.5 µM (active) | AC50 [3]: 18.1 µM (active) | AC50 [4]: 14.9 µM (active)

CCCCCCCCn1sccc1=O
AC50 [6]: 10.6 µM (active) | AC50 [7]: 21.2 µM (active) | AC50 (Adra2b (gene 24174)): 26 µM (active)

ClCCOCCCl
outcome [2]: inactive
